Screening results as filed in PubChem BioAssay.
The list is not random: actives were taken first. Their share in the collection is about 7.5%.
Rab9 promoter act: Rab9 promoter activation | Huh7 Rab9 promoter-luciferase reporter, luminescence, 24 h | Potency, µM (doses to about 9.22 µM), without a hit: top-dose activation, negative = inhibition, most hits filed as activators | 2.8% of 320,000 active; note: % of control where 0% means no effect; nearly all actives have a fitted effect of over 60% in size
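Stable Rab9-luc Huh7, 1500 cells/well, 2 h settle; cmpd in DMSO, 24 h, 37 °C/5% CO2; luciferase reagent 10 min RT; luminescence.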
SMN2 splice enh: increases expression of the SMN2 splice variant; HEK293 SMN2-luciferase splicing reporter, luminescence, 30-36 h; Potency, µM (top dose mostly 46.1 µM), for the others: top-dose activity change, positive = activation, actives largely listed as activators; 2.8% of 210,000 active; note: % of control where 0% means no effect; nearly all actives have a fitted effect of over 55% in size
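HEK293 cells carry an SMN2 minigene-luciferase reporter in which exon 7 inclusion puts luciferase in frame. Cells were seeded at 2000 cells/well, attached for 10-12 hours, then exposed to compounds for 30-36 hours at 37C before ONE-Glo luminescence.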
ELG1 genotox: genotoxicity induction in ELG1-luciferase HEK293T cells; HEK293T ELG1-luciferase reporter, luminescence, 16 h; Potency, µM (top dose mostly 46 µM), for the others: top-dose activity change, positive = activation, most hits filed as activators; 1.3% of 330,000 active; AID 504466; note: % of control where 0% means no effect; nearly all actives have a fitted effect of over 60% in size
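Quantitative HTS format in 1536-well plates. HEK293T ELG1-luciferase reporter cells receive test compound and are incubated 16 hr at 37 °C, 5% CO2; ONE-Glo added, 30 min room temperature, then luminescence read.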
Luc counter: counter-screen: inhibitors of Kinase-Glo firefly luciferase; Q27757; 0.28% of 200,000 active; AID 1379; Potency, µM (doses to about 38.3 µM), inactives show at the highest dose activity change, negative = inhibition, actives largely listed as inhibitors; Kinase-Glo luciferase, ATP luminescence, 8 min; note: % is set by controls: 0 for no effect and ±100 for the full control effect; nearly all actives have a fitted effect of over 60% in size
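Compounds were added to a substrate mix at pH 7.2 (50 mM imidazole, 10 uM ATP, within the enzyme's linear range), followed by Kinase-Glo detection reagent; luminescence was measured after 8 minutes at ambient temperature.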
FLuc modulator: inhibits or activates purified firefly luciferase, miR-21 counter-screen; 6.9% of 360,000 active; purified FLuc, Km substrates, luminescence inhibition; Potency, µM (series often up to 57.5 µM), for inactives: at the top dose activity change, negative = inhibition, actives largely listed as inhibitors;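 note: plate controls were vehicle for no effect and reference inhibitor for full effect; nearly all actives have a fitted effect of over 55% in size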
Target sequence (P08659 whole entry, looked up): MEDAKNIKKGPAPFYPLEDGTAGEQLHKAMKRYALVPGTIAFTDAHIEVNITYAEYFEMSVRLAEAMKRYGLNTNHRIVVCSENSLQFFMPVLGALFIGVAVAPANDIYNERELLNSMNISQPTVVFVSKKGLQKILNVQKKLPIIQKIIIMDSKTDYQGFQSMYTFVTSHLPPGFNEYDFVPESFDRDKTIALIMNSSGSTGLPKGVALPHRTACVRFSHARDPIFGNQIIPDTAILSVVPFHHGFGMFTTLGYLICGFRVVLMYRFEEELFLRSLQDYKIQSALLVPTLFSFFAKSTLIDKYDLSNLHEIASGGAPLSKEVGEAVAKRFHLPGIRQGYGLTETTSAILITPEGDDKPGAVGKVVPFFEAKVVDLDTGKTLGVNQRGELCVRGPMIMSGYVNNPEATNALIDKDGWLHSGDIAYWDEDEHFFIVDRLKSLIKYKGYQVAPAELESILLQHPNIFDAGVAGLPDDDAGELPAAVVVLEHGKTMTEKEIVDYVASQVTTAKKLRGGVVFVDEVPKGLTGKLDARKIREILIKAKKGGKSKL
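Biochemical qHTS of compounds, final roughly 60 µM downward over six points, against 10 nM purified firefly luciferase using Km concentrations of substrates (10 uM D-luciferin, 10 uM ATP) in Tris acetate pH 7.5 buffer; luminescence output.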
NPC1 prom act: activators of NPC1 promoter; Huh7 NPC1 promoter luciferase reporter, 24 h; 2.4% of 320,000 active; Potency, µM (doses to about 9.22 µM), for inactives: top-dose activation, usual class: activators; note: % of control where 0% means no effect; nearly all actives have a fitted effect of over 60% in size
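Luciferase expression driven by the NPC1 promoter was measured in stably transfected Huh7 cells after a 24 h compound incubation, using a luciferase reagent and a luminescence read.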
An asterisk follows results filed as active; ? = inconclusive; nt = no result shown; [ ] = another dose, or the depositor's remark. Calls come from the whole dose curve; as a rule, active = well fitted curve in the direction sought with a large enough effect; inconclusive = small, poorly fitted or top-dose-only effect, or another doubt; inactive = no such curve, though single readings can be large; an effect the other way counts as inactive or inconclusive. Potency is the fitted concentration of half-maximal effect.

SMILES	Rab9 promoter act	SMN2 splice enh	ELG1 genotox	Luc counter	FLuc modulator	NPC1 prom act
CCCCN(CC)Cc1c(O)ccc2c3c(c(=O)oc12)CCC3	-5%	nt	1%	nt	2%	-4%
CCc1ccccc1NC(=O)Cn1c(C(=O)OC)cc2oc(C)cc21	nt	0%	nt	nt	4%	nt
COc1ccccc1CNC(=O)CCCn1c(=O)c2ccccc2n(Cc2ccccc2F)c1=O	nt	10%	nt	nt	-8%	nt
COc1ccc(C(=O)/C=C/c2ccc(N(C)C)cc2)c(OC)c1	-2%	nt	?	nt	11µM*	-7%
O=C1N=C(N2CCN(c3ccccc3)CC2)S/C1=C/c1cccs1	3%	4%	-5%	-2%	?	7%
CC1CCc2[nH]c3ccc(C(=O)NCC4CCCO4)cc3c2C1 (stereo not given)	?	nt	8%	nt	9.5µM*	23%
COc1ccc(OC)c(Nc2nc(-c3sc(N)nc3C)cs2)c1	-4%	-16%	3%	0%	-2%	-1%
COc1ccc(OC)c(N=C(C)C2=C(O)COC2=O)c1	-8%	11µM*	8%	0%	4%	-23%
N#Cc1cnn(-c2nc3sc4c(c3c(=O)[nH]2)CCCC4)c1N	-5%	2%	8%	6%	6µM*	18%
CN1C(=O)/C(=N\OC(=O)c2cccc3ccccc23)c2ccccc21	9%	-11%	5%	-1%	11µM*	2%
CCCCc1c(C)nn(-c2nnc3c4ccccc4n(C)c3n2)c1C	6%	-5%	3%	-3%	6.7µM*	22%
COc1ccc(/C=C2/N=C3CCCCCN3C2=O)cc1	-3%	0%	?	-1%	17µM*	-1%
Cc1cc(C)nc(Nc2n[nH]c(-c3ccccc3C)n2)n1	1.8µM*	11µM*	21µM*	-6%	9.5µM*	2µM*
COc1ccccc1N=Nc1ccc(O)c2ncccc12	-22%	nt	?	nt	6.7µM*	-35%
Cc1ccc(-n2nnc(-c3cc4ccccc4n3C)n2)cc1	1.6µM*	nt	?	nt	0.85µM*	2.8µM*
O=C(COc1ccc(NC(=O)c2cccs2)cc1)c1ccc(F)cc1	18%	nt	22%	nt	1.9µM*	11%
Fc1ccc(N2CCN(Cc3ccccn3)CC2)cc1	9%	-5%	-2%	-2%	0%	-7%
COc1cc(/C=C/C2=NNC(=O)CC2)cc(OC)c1OC	-4%	nt	?	nt	-1%	-3%
COCCCNC(=O)CSc1nc2ccccc2c(=O)n1CCc1ccc(S(N)(=O)=O)cc1	18%	nt	-15%	nt	3%	-1%
Cc1cc(/C=N/NC(N)=O)c(C)n1-c1ccc(F)cc1	-1%	-28%	4%	-1%	-10%	0%
CCN(CC)S(=O)(=O)c1ccc(NC(=O)NCc2noc3ccc(C)cc23)cc1	nt	nt	nt	nt	-2%	nt
CC(C(=O)O)c1ccc(N2Cc3ccccc3C2=O)cc1 (stereo not given)	0.32µM*	1.3µM*	11%	?	0.27µM*	0.089µM*
CS(=O)(=O)N(CC(=O)O)Cc1cccc(CN(CC(=O)O)S(C)(=O)=O)c1	1%	nt	-3%	nt	-2%	-4%
NNC(=O)COc1ccc(F)cc1	-2%	-5%[1.84 µM]	-1%	-4%	5%	-8%
Cc1nc2cc(-c3ccc(Cl)cc3)nn2c(C)c1CCC(=O)NC(C)c1ccc2c(c1)OCCO2 (stereo not given)	-3%	-73%	-9%	0%	15µM*	5%
SMILES	Rab9 promoter act	SMN2 splice enh	ELG1 genotox	Luc counter	FLuc modulator	NPC1 prom act
COc1ccc(-c2onc(C)c2C)cc1S(=O)(=O)NCc1ccc(C)o1	nt	nt	nt	nt	-9%	nt
O=C(O)CSc1cc(C(=O)c2cc(F)ccc2O)cn2c(=O)c3c(-c4ccccc4)csc3nc12	-3%	nt	-6%	nt	27µM*	0%
Clc1ccc(Nc2ccc(NCc3ccccc3)nn2)cc1	-3%	-6%	16%	-3%	?	-4%
COCCCNC(=S)N/N=C/c1ccccc1O	?	nt	2%	nt	12µM*	?
COC(=O)c1ccccc1NC(=O)Cn1nc(C)c2nn(-c3ccc(Cl)cc3)c(C)c2c1=O	nt	nt	nt	nt	-12%	nt
Cc1cc(C)cc(NS(=O)(=O)c2ccc3oc(=O)ccc3c2)c1	7%	-2%	-4%	-3%	2%	0%
O=C(O)[C@H]1CCCN(CCC=C(c2ccccc2)c2ccccc2)C1	nt	nt	nt	0%	nt	nt
CC(=O)Nc1c(C(=O)Nc2ccc3c(c2)OCO3)oc2ccccc12	2.5µM*	nt	?	nt	11µM*	2.8µM*
COC(=O)c1c(-c2ccc(F)cc2)csc1NC(=O)C1CCCO1 (stereo not given)	23%	0%	7%	0%	27µM*	17%
COc1cccc(NC(=O)C2CCN(c3nnc(C)c4c(C)n(-c5ccccc5)nc34)CC2)c1	nt	nt	nt	nt	-13%	nt
Cc1cc(C(=O)COC(=O)c2ccc3c(c2)NC(=O)CS3)c(C)n1CC1CCCO1 (stereo not given)	-4%	-13%	-1%	2%	15µM*	-5%
CC(=O)c1ccc(NC(=O)C(C)Nc2ccc(Cl)cc2)cc1 (stereo not given)	-4%	-1%	-1%	1%	-1%	-3%
O=C(Nc1cccc(C(=O)N2CCN(c3cccc(Cl)c3)CC2)c1)c1nsc2ccccc12	nt	nt	nt	nt	2.7µM*	nt
COc1cc(C(=O)N/N=C/c2ccc3c(c2)c2ccccc2n3C)ccc1O	0%	nt	-9%	nt	11µM*	-15%
O=C(Nc1cc(Cl)ccc1N1CCOCC1)c1ccc2c(c1)OCCO2	-6%	-11%	-1%	1%	?	0%
Cc1nnc(SCC(=O)NC(=O)Nc2ccc3c(c2)OCCO3)n1N	1.8µM*	nt	3%	nt	17µM*	?
Cc1ccc(C(=O)N/N=C/c2cccc(OC(=O)/C=C/c3ccco3)c2)cn1	-1%	nt	9%	-2%	12µM*	2%
Cc1cccc(-n2c(Cc3cc(=O)[nH]c(=O)[nH]3)nnc2SCC(=O)N2CCc3ccccc32)c1	16%	nt	3%	nt	-3%	0%
N#CC(C#N)=C(N)Nc1cccc(Cl)c1	-2%	nt	1%	nt	6%	0%
O=C(N/N=C\c1ccc2c(c1)OCO2)c1cncc(Br)c1	15%	nt	-14%	nt	?	12%
Cc1cc(C)c2nc(Nc3nc(-c4ccccc4)cc(=O)[nH]3)nc(C)c2c1	1%	nt	4%	nt	1.7µM*	9%
Nc1ccccc1Nc1cc(-c2ccccc2)[nH]n1	-16%	?	8%	-6%	11µM*	-28%
Cc1ccnc(Nc2nc(-c3c(C)nc4sccn34)cs2)c1	-4%	-71%	-6%	19%	8.5µM*	11%
COc1ccccc1NC(=O)c1ccccc1-c1nc(-c2ccccc2OC)no1	8%	18%	-7%	-8%	11µM*	5%
